# Screens: PubChem, Bradner/Qi Labs at DFCI
# CBX7 AlphaScr = inhibitors of human CBX7 binding to H3K27me3 peptide; actives 1.1% (n = 66,000); O95931; normalised signal (fraction of DMSO) (test concentration not listed); AlphaScreen His6-CBX7 / biotin-H3K27me3 peptide binding; stronger effect = lower value; in the data active means normalised signal below about 0.5
# Target sequence (O95931 whole entry, looked up): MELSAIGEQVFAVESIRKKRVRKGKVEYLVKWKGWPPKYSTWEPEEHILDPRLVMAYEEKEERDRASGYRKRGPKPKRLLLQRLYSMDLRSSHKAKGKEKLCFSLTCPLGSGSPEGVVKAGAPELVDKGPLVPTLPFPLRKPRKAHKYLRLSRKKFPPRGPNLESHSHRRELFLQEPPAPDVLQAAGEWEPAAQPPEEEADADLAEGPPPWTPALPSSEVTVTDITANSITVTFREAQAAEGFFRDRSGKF
# Active calls of the source: *. The sample as a whole holds a higher share of hits than the screen did.
SMILES,CBX7 AlphaScr
CCCN1CCCc2cc(CN(CCCOC)C(=O)Nc3ccc(OCC)cc3)ccc21,0.23*
Cc1ccc(Nc2nc(-c3sc(N)nc3C)cs2)cc1,0.38*
O=C(O)c1c[nH]c2ccc(S(=O)(=O)NCc3ccccn3)cc2c1=O,0.021*
COc1ccccc1N1CCN(c2ncnc3ccccc23)CC1,1
COc1ccc(-c2cc3c(n2-c2ccccc2)CC(C)(C)CC3=O)cc1,0.79
Cc1ccc(C(NC(=O)CCc2ccccc2)c2ccc3cccnc3c2O)cc1 (stereo unspecified),0.071*
Cc1cc(Br)ccc1N1C(=O)c2ccc(C(=O)O)cc2C1=O,0.88
Cc1ccc(C(NC(=O)CC(C)C)c2ccc3cccnc3c2O)cc1 (stereo unspecified),0.63
Cc1ccc(NC(=O)c2c(-c3c(F)cccc3Cl)noc2C)nc1,1.1
CCOC(=O)c1cnc2c(C)cc(C)cc2c1Nc1ccc(OC)c(OC)c1,1.1
Cc1ccccc1OCc1nc(C#N)c(N2CCCCC2)o1,0.71
Cc1ccc(CCNC(=O)c2ccc3c(c2)N(Cc2ccccc2C)C(=O)c2ccccc2S3)cc1,0.97
Cc1ccccc1Nc1c(-c2ccccc2)nc2cccc(C)n12,1
NC(=O)c1nn2c(C(F)(F)F)cc(-c3cccs3)nc2c1Br,1.1
COc1ccc(-c2cc3ccccc3n2CC(O)CN2CCCCCC2)cc1 (stereo unspecified),1.2
CC(=O)Nc1cccc(Oc2ccc3c(c2)C(=O)N(c2cccc(Cl)c2)C3=O)c1,0.85
COc1ccc(-c2csc(Nc3ccccc3OC)n2)cc1F,1
CCOC(=O)c1cnc2ccc(Br)cc2c1Nc1ccc2c(c1)OCCO2,0.84
Cc1ccccc1-c1nc(CS(=O)(=O)CC(=O)N2CCC(Cc3ccccc3)CC2)c(C)o1,0.49*
CC(C)NC(=O)CN1C(=O)COc2ccc(C(C)(C)C)cc21,0.87
COCCNC(=O)c1cc(Nc2ccc(C)c(C)c2)nc2ccccc12,1
COc1ccc(-c2nc(Nc3ccccc3Cl)c3ccccc3n2)cc1OC,1.1
Cc1ccc(-c2nnn(CC(=O)NCc3ccccn3)n2)cc1,1
Cc1ccc(C(=O)c2oc3ccccc3c2NC(=O)C(C)Oc2ccc(F)cc2)cc1 (stereo unspecified),1.7
CC1NC(=O)NC1CCCCCC(=O)OCC(=O)c1ccccc1 (stereo unspecified),0.16*
SMILES,CBX7 AlphaScr
O=C(c1ccc2c(=O)n3c(nc2c1)CCCCC3)N1CCCCCC1,1.1
O=C(Nc1nc(-c2ccccn2)cs1)c1ccc(S(=O)(=O)N2CCOCC2)cc1,0*
CCc1cccc2c(CCNC(=O)Cn3nc(C)c(Cl)c3C)c(C)[nH]c12,0.71
CN(C(=O)c1ccc2c(=O)n3c(nc2c1)CCCCC3)c1ccc(F)cc1,0.85
OC(COc1ccc(Br)cc1)Cn1cnc2ccccc21 (stereo unspecified),0.59
COc1ccc(N2CCN(C(c3cccs3)C(C)NS(=O)(=O)c3ccccc3)CC2)cc1 (stereo unspecified),0.48*
CCOC(=O)c1cnc2c(OC)cccc2c1Nc1ccc(CC)cc1,1
Cc1cccc(NC(=O)C2CCCN(S(=O)(=O)c3cccs3)C2)c1 (stereo unspecified),0.88
COc1ccc(-n2ccnc2SCC(=O)Nc2ccc(C)c(Cl)c2)cc1,0.47*
COc1ccccc1N1CCN(C(=O)c2ccc3c(=O)n(CCc4ccccc4)c(=O)[nH]c3c2)CC1,1
COc1ccc(Br)cc1C1CC(=O)Nc2cc(C)c(C)cc21 (stereo unspecified),1
O=C(NCCN1CCOCC1)c1cn(-c2ccc(Cl)cc2)c(=O)c2ccccc12,0.99
Cc1cc2ncn(CC(O)COC3CCCCC3)c2cc1C (stereo unspecified),0.044*
Cc1cccc2nc(-c3cccnc3)c(Nc3ccc(C(C)C)cc3)n12,0.87
COc1ccc(-c2c(C)nn3c(NCc4ccc(F)cc4)cc(C)nc23)cc1OC,0.89
Cc1ccc(Nc2nc(-c3ccc(C)c(C)c3)cs2)cc1,0.45*
COc1ccc(N2CCN(c3oc(COc4ccccc4F)nc3C#N)CC2)cc1,0.55
CCOC(=O)c1cnc2c(OC)cccc2c1N1CCC(C)CC1,0.65
COc1cccc(CNc2ccc3c(c2)ncn3C(C)(C)C)c1OC,0.64
COCCCNC(=O)c1nc(-c2ccccc2C)oc1C,1.1
N#Cc1nc(COc2ccc(Cl)cc2)oc1N1CCN(Cc2ccccc2)CC1,0.71
COc1ccc(-n2cnc3cc(NCc4cccc(OC)c4OC)ccc32)cc1,0.2*
O=C(Cc1ccc(Cl)cc1)Nc1nc(-c2cccc3ccccc23)cs1,0.97
CCOC(=O)c1c(NC(=O)c2ccc(Cl)cc2)sc2c1CCC(C)C2 (stereo unspecified),1.1
O=C(c1ccc2c(c1)ncn2-c1ccc(F)cc1F)N1CCCCC1,1
SMILES,CBX7 AlphaScr
COc1ccccc1-c1c(C)nn2c(NCc3ccc(C)cc3)cc(C)nc12,1
O=C(Nc1ccc2oc(-c3cccnc3)nc2c1)c1ccc(-c2ccc(F)cc2)o1,0.99
CCOC(=O)C1(c2ccccc2)CCN(C(=O)c2[nH]c3ccc(OCc4ccccc4)cc3c2C)CC1,0.7
Cc1nnc(Nc2cccc(O)c2)c2ccccc12,1
Clc1ccc2nc(-c3c[nH]c4ccccc34)c(Nc3ccc4c(c3)OCO4)n2c1,0.74
CCN(CC)S(=O)(=O)c1ccc(C(=O)Nc2nnc(C(C)C)s2)cc1,1.1
COc1ccc(NC(=O)[C@H](CSCc2ccccc2)N2Cc3ccccc3C2=O)cc1Cl,0.87
Cc1ccc(Cn2cc(CCC(=O)NCc3cccnc3)c3ccccc32)cc1,0.26*
COc1ccccc1N1CCN(C(=O)CCCn2c(=O)[nH]c3ccccc3c2=O)CC1,0.99
CCN(CC)CC(O)Cn1c(C)c(C)c2ccccc21 (stereo unspecified),0.97
CC(C)OCCCNC(=O)c1ccc2c(c1)NC(=O)CN2C,0.94
O=C1Nc2cc(Cl)ccc2Oc2cc([N+](=O)[O-])cc(Oc3ccccc3)c21,0.64
O=C(Nc1ccc(Cl)c(-c2nc3ncccc3o2)c1)c1cccc(F)c1,1
CCC(=O)N1CCc2cc(S(=O)(=O)CCC(=O)N3CCCCCC3)ccc21,0.93
COc1cccc(CNc2ccc3c(c2)ncn3C(C)C)c1OC,0.74
Fc1ccc(-c2[nH]c(-c3c[nH]c4ccccc34)nc2-c2ccccc2)cc1,0.42*
Cc1ccc(OCc2nc(-c3ccccc3Cl)no2)cc1C,1.6
NC(=O)CSc1nc2ccccc2n1CCOc1ccccc1,0.95
Cc1ccn2c(NC(=O)c3ccc(Cl)cc3)c(-c3ccc(F)cc3)nc2c1,0.98
CCCCOCC(O)CN1CCN(C(C)=O)CC1 (stereo unspecified),1.1
COc1ccccc1-c1cc2nc(C)c(CCC(=O)Nc3ccc(C)cc3)c(C)n2n1,1
COc1ccc(CN2C(=O)CCC2(C)C(=O)NC2CCCCCCC2)cc1 (stereo unspecified),1
Cc1ccnc(NS(=O)(=O)c2ccc(NC(=O)CCCOc3ccccc3)cc2)n1,0.9
